# Sampled rows, rich in hits. Any-hit rate of the full collection: about 4.6%.
# TR SRC2 fluor cs: Total Fluorescence Counterscreen for Inhibitors of the Interaction of Thyroid Hormone Receptor and Steroid Receptor Coregulator 2 | TRb/SRC2 Texas Red total fluorescence interference | Potency, µM (doses to about 106 µM), inactives show at the highest dose fluorescence change, negative = quenching | 0.29% of 280,000 active; active = well fitted curve in either direction with a large enough effect; inconclusive = small, poorly fitted or top-dose-only effect; note: potency is the fitted concentration of half-maximal effect
#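 Flags fluorescent or light-absorbing compounds by total fluorescence, S + 2P, at 555 nm excitation and 632 nm emission. Mixture: 20 nM Texas Red SRC2 peptide, 0.6 uM human TRb LBD, 1 uM T3, 5% DMSO; compound exposure 5 h at ambient temperature.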
# Tau fluor counter: Counterscreen qHTS for Inhibitors of Tau Fibril Formation, Fluorescence Polarization; tau K18 P301L Alexa594 fluorescence, heparin fibrillization; Potency, µM (doses to about 57.7 µM), without a hit: at the highest dose activity change, negative = decrease; 0.93% of 280,000 active; AID 1463, 2008; note: potency is the fitted concentration of half-maximal effect; nearly all actives have a fitted effect of over 55% in size
#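 Human K18 P301L tau (15 uM unlabeled plus 0.24 uM Alexa 594-labeled, final) in 100 mM sodium acetate pH 7 was mixed with compound and 20 uM heparin and incubated 6 hr at 37 C.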
# PNC inhibitor: High Content Assay for Compounds that inhibit the Assembly of the Perinucleolar Compartment | PC3M PTB-GFP, PNC prevalence imaging, 16 h; stronger effect = lower value | 3.1% of 140,000 active | activity change (PNC), negative = inhibition, % at 10 µM;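 active = readout at or below -70, meaning at least 70% loss of cells showing the perinucleolar compartment, a nuclear body marking cancer cells; inconclusive = readout between -30 and a set limit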;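 note: plate controls were DMSO wells for no effect and camptothecin positive control wells for full effect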
#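 Compounds are pinned in duplicate onto adhered PC3M cells stably expressing GFP-tagged PTB and incubated 16 h at 37 C. Cells are then fixed, nuclei stained with Hoechst, and PNC-positive cells counted.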
# TRb-SRC2 inh: qHTS for Inhibitors of the Interaction of Thyroid Hormone Receptor and Steroid Receptor Coregulator 2 | TRbeta-SRC2 peptide binding, fluorescence polarization; receptor liganded with 1 µM T3 | Potency, µM (titrated, usually from 106 µM), for the others: top-dose activity change, negative = inhibition, usual class: inhibitors | 0.065% of 280,000 active | AID 1469, 2008;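 note: potency is the fitted concentration of half-maximal effect; plate controls were bound peptide for no effect and peptide without receptor for full effect; nearly all actives have a fitted effect of over 50% in size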
# Target sequence (P10828 whole entry, looked up): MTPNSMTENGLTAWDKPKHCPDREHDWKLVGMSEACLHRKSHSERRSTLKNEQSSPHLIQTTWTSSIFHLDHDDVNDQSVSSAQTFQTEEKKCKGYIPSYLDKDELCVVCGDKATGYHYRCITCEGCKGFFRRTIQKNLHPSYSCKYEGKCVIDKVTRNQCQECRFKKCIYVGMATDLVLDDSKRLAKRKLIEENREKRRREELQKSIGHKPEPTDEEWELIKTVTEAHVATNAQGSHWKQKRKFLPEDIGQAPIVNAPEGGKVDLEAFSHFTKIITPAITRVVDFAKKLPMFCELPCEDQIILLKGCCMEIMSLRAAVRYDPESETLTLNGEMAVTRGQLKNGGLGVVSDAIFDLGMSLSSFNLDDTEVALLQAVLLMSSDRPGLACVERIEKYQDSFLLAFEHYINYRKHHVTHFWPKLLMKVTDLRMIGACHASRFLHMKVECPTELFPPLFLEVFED
#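 TRb LBD 0.6 uM + Texas Red SRC2 peptide 20 nM, 1 uM T3, Tris buffer w/ 5% DMSO; compound pinned, 5 h RT; FP read ex 555/em 632; normalized to unbound and bound controls.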
# Tau fibril ThT: qHTS for Inhibitors of Tau Fibril Formation, Thioflavin T Binding | Microtubule-associated protein tau (Homo sapiens), P10636 | recombinant tau K18 P301L (four-repeat tau fragment), heparin-induced fibrillization, ThT fluorescence | Potency, µM (titrated, usually from 57.4 µM), inactives show at the top dose activity, negative = inhibition, actives largely listed as inhibitors | 2.1% of 270,000 active; note: potency is the fitted concentration of half-maximal effect; nearly all actives have a fitted effect of over 55% in size
# Target sequence (P10636 561-689 P618L limits assumed): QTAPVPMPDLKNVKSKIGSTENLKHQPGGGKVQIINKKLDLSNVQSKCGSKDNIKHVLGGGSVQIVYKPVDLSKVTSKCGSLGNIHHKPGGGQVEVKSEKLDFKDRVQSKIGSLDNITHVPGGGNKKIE
#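 Heparin-induced (20 uM) aggregation of recombinant human K18 P301L tau, 15 uM unlabeled with 0.24 uM labeled, pH 7 acetate buffer, 6 hr at 37 C with compound. Fibrils quantified by 30 uM ThT fluorescence after 1 hr ambient incubation.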
# Tau fibril FP: qHTS for Inhibitors of Tau Fibril Formation, Fluorescence Polarization | K18 P301L tau heparin fibrillization, Alexa594 FP, 6 h | 0.39% of 280,000 active | AID 1468, 2008 | Potency, µM (highest dose often 57.7 µM), without a hit: at the top dose activity, negative = inhibition, most hits filed as inhibitors; note: potency is the fitted concentration of half-maximal effect; nearly all actives have a fitted effect of over 55% in size
#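 Quantitative HTS format: compounds meet 15 uM recombinant K18 P301L tau and Alexa 594-tau tracer in 100 mM sodium acetate pH 7; 20 uM heparin triggers fibrillization at 37 C over 6 hr; FP gives the signal.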
# Active calls of the source: *; ? = inconclusive; · = no result given; [ ] = remark or other dose. Unless noted, calls come from the whole dose curve; as a rule, active = well fitted curve in the direction sought with a large enough effect; inconclusive = small, poorly fitted or top-dose-only effect, or another doubt; inactive = no such curve, though single readings can be large; an effect the other way counts as inactive or inconclusive. Unless noted, % is set by controls: 0 for no effect and ±100 for the full control effect.
SMILES,TR SRC2 fluor cs,Tau fluor counter,PNC inhibitor,TRb-SRC2 inh,Tau fibril ThT,Tau fibril FP
CCOc1ccccc1-n1c(SCC(N)=O)nnc1-c1ccccc1,-1%,-2%,-13,-6%,-7%,0%
Oc1[nH]c2ccccc2c1N=NC(=S)N1CCOCC1,-3%,-18%,·,-8%,8.9µM*,-11%
Cc1ccc(C)c(N2CCN(C(=O)c3ccccc3Br)CC2)c1,-8%,-6%,-80*,8%,-9%,1%
CN(CC(=O)Nc1cccc(Cl)c1)S(=O)(=O)c1ccc2[nH]c3c(c2c1)CCCC3,3%,14µM*[quencher],·,0%,-8%,-10%
CC(Nc1cccc2ccccc12)C(=O)N/N=C/c1ccc([N+](=O)[O-])cc1 (stereo not drawn),0%,7.9µM*[quencher],-22,-17%,?,?
NS(=O)(=O)c1ccc(NC(=O)CN2CCCC2)cc1,-1%,-2%,·,-8%,1%,-4%
CC(=O)n1nc(-c2ccccc2)nc1NCc1ccc(F)cc1,0%,-13%,?,-7%,2%,0%
COc1cc(NC(=O)C(CCS(C)(=O)=O)N2Cc3ccccc3C2=O)cc(OC)c1OC (stereo not drawn),-25%,-12%,·,1%,-11%,6%
O=C(NN=c1c(=O)c2ccccc2c1=O)c1ccccc1,-2%,-25%,13,?,5.6µM*,?
COc1cc(Cl)c(C)cc1NS(=O)(=O)c1c(C)nc2sccn2c1=O,?,-13%,·,?,3%,0%
CCN(CC)c1cc2c(cc1F)c(=O)c(S(=O)(=O)c1ccc(OC)cc1)cn2CC,50µM*[quencher],-1%,·,-25%,0%,0%
O=C(NNc1ccccc1)C(=O)NNS(=O)(=O)c1ccc([N+](=O)[O-])cc1,0%,1%,·,9%,-6%,1%
CCN(CCCNC(=O)c1cc2cc3cc(OC)ccc3nc2s1)c1cccc(C)c1,-1%,4µM*[quencher],·,-1%,?,9%
O=C(OCC(=O)N1CCN(C(=O)c2ccco2)CC1)c1cc(-c2ccccc2)nc2ccccc12,-5%,-14%,17,-9%,?,6%
CCNc1nc(-c2cc(C)n(Cc3ccco3)c2C)cs1,6%,-19%,·,1%,?,-1%
Cc1ccccc1NS(=O)(=O)c1ccc(NC(=O)CSCc2ccc(Br)cc2)cc1,1%,?,-99*,10%,3%,?
Cc1ccc(/C=C2\SC(=S)N(CC3CCCO3)C2=O)o1 (stereo not drawn),9%,-24%,·,5%,16µM*,?
O=C(CCN1C(=O)C2C3C=CC(C3)C2C1=O)NCCc1ccccc1 (stereo not drawn),1%,4%,-93*,-15%,-4%,3%
COc1cc(Br)cc(C=Nc2cccc(C(F)(F)F)c2)c1O,-2%,-4%,?,2%,14µM*,-1%
O=C(Nc1ccc(Oc2cccc3ccccc23)cc1)c1ccco1,2%,?,-22,13%,-20%,?
Cc1c(C(=O)NCc2ccco2)cccc1[N+](=O)[O-],-1%,-8%,?,6%,-8%,5%
COc1ccc(CN2CCN(Cc3cccc4nonc34)CC2CCO)c(C)c1C (stereo not drawn),1%,-8%,·,1%,-3%,-1%
Cc1nn(C)c2c1c(C(F)(F)F)cc(=O)n2C(C)C(=O)NCc1ccccc1Cl (stereo not drawn),316µM*[quencher],-12%,·,-21%,-12%,5%
CN(C)CCNC(=S)Nc1ccc(-c2nc3ccccc3[nH]2)cc1,-3%,-9%,·,-3%,8%,5%
CCc1nnc(N/N=C/c2ccc(-c3ccc([N+](=O)[O-])cc3)o2)n1N,-3%,?,·,6%,1.8µM*,?
SMILES,TR SRC2 fluor cs,Tau fluor counter,PNC inhibitor,TRb-SRC2 inh,Tau fibril ThT,Tau fibril FP
Cn1cc(/C=C2\SC(=O)NC2=S)c2ccccc21,12%,?,·,17%,2µM*,?
c1cn(CCCNc2ncnc3nc[nH]c23)cn1,2%,1%,-112*,-1%,4%,-1%
Cc1ccc(NS(=O)(=O)c2ccc3[nH]c4c(c3c2)CCCC4)c(C)c1,?,?,·,5%,4%,14%
CCc1ccc(CN2CCN(C(=O)c3cccc(OC)c3OC)CC2)cc1,-6%,3%,-100*,-3%,-7%,5%
COc1cc(C(=O)OCCNC(=O)c2ccncc2)cc(OC)c1OC,-2%,-12%,-111*,0%,-5%,?
O=C(Cn1cnc2scc(-c3cccc([N+](=O)[O-])c3)c2c1=O)NCc1ccco1,-2%,-18%,·,0%,-21%,8%
COc1ccc(/C=N/NC(=O)c2ccc(CSc3nc(C)cc(C)n3)cc2)c(OC)c1OC,0%,-25%,76,7%,?,-6%
CCCNS(=O)(=O)c1ccc(OCC(=O)N2CCOCC2)cc1,-4%,4%,-100*,-6%,-5%,4%
S=C(NNc1ccnc2cc(Cl)ccc12)Nc1ccc(Cl)cc1Cl,-4%,4µM*[quencher],·,3%,4µM*,?
CCCCn1c(N)c(-c2nc3ccccc3s2)c2c([N+](=O)[O-])nn(C)c(=O)c21,0%,?,-3,6%,14µM*,8%
Cc1cccc(C)c1OCc1nc2ccccc2c(=O)n1/N=C/c1ccc(OCC(=O)O)cc1,-2%,1%,-26,8%,3%,2%
CCOc1ccc(N2C(=O)S/C(=C\c3ccc(O)c(OC)c3)C2=O)cc1,-2%,?,·,-7%,?,-4%
O=C(NCC1CC1)c1ccc(Nc2nc3ccc(Br)cc3[nH]2)cc1,-3%,13µM*[quencher],35,-1%,?,?
CSc1nc2sc3c(c2c(=O)n1C)CCCC3,-2%,6%,-87*,-19%,-8%,2%
Cc1ccc2nc(-c3ccc(C)o3)c(Nc3ccc4c(c3)OCCO4)n2c1,0.0013µM*[quencher],?,·,-15%,?,8%
CCn1nnnc1SCC(=O)N1CCOCC1,-5%,1%,30,-3%,-3%,-2%

# Source: PubChem BioAssay (National Center for Advancing Translational Sciences (NCATS))
